Legend:
Experiment in all cases: PBM; 200 nM protein, PBS
Conditions in all cases: dsDNA, one strand shown
[1] = target: HOXA4 (Homo sapiens, UniProt Q00056 201-287, W262R)
[2] = target: HOXA4 (Homo sapiens, UniProt Q00056 201-287, R217L)
[3] = target: HOXA2 (Homo sapiens, UniProt O43364 129-215, R185K)
[4] = target: HOXA4 (Homo sapiens, UniProt Q00056 201-287)
[5] = target: HOXA4 (Homo sapiens, UniProt Q00056 201-287, W262F)
[6] = target: HOXA2 (Homo sapiens, UniProt O43364 129-215, R185T)
[7] = target: VAX1 (Homo sapiens, UniProt Q5SQQ9 86-172)
Chain of VAX1 (Homo sapiens, UniProt Q5SQQ9 86-172) (Q5SQQ9 86-172): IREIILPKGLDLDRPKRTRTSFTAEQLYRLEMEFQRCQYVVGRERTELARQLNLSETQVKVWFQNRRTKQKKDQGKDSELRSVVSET

[8] = target: VAX1 (Homo sapiens, UniProt Q5SQQ9 86-172, T142I)
Chain of VAX1 (Homo sapiens, UniProt Q5SQQ9 86-172, T142I) (Q5SQQ9 86-172 T142I): as the sequence (Q5SQQ9 86-172) above, with T57I counted along it

[9] = target: HOXA2 (Homo sapiens, UniProt O43364 129-215, Y150S)
Chain of HOXA2 (Homo sapiens, UniProt O43364 129-215, Y150S) (O43364 129-215 Y150S): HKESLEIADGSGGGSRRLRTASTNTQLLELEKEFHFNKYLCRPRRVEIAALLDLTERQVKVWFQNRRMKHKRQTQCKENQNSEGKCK

[10] = target: HOXA2 (Homo sapiens, UniProt O43364 129-215)
Chain of HOXA2 (Homo sapiens, UniProt O43364 129-215) (O43364 129-215): as the sequence (O43364 129-215 Y150S) above, with S22Y counted along it

[11] = target: VAX1 (Homo sapiens, UniProt Q5SQQ9 86-172, K157R)
Chain of VAX1 (Homo sapiens, UniProt Q5SQQ9 86-172, K157R) (Q5SQQ9 86-172 K157R): as the sequence (Q5SQQ9 86-172) above, with K72R counted along it

[12] = target: PROP1 (Homo sapiens, UniProt O75360 56-141)
Chain of PROP1 (Homo sapiens, UniProt O75360 56-141) (O75360 56-141): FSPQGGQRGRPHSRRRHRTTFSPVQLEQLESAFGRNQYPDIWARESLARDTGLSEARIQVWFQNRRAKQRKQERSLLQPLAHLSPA

[13] = target: PROP1 (Homo sapiens, UniProt O75360 56-141, R99H)
Chain of PROP1 (Homo sapiens, UniProt O75360 56-141, R99H) (O75360 56-141 R99H): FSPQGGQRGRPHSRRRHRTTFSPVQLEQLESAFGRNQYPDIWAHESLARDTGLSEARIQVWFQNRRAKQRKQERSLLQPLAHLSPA

[14] = target: PROP1 (Homo sapiens, UniProt O75360 56-141, F88S)
Chain of PROP1 (Homo sapiens, UniProt O75360 56-141, F88S) (O75360 56-141 F88S): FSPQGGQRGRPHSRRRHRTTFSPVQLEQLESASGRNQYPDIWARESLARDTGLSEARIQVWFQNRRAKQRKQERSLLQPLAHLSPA

[15] = target: ALX3 (Homo sapiens, UniProt O95076 139-225, N203Q)
Chain of ALX3 (Homo sapiens, UniProt O95076 139-225, N203Q) (O95076 139-225 N203Q): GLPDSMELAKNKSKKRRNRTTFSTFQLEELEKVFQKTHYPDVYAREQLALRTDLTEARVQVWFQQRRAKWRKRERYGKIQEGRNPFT

[16] = target: ALX3 (Homo sapiens, UniProt O95076 139-225)
Chain of ALX3 (Homo sapiens, UniProt O95076 139-225) (O95076 139-225): as the sequence (O95076 139-225 N203Q) above, with Q65N counted along it

[17] = target: ALX3 (Homo sapiens, UniProt O95076 139-225, L168Q)
Chain of ALX3 (Homo sapiens, UniProt O95076 139-225, L168Q) (O95076 139-225 L168Q): as the sequence (O95076 139-225 N203Q) above, with L30Q, Q65N counted along it

[18] = target: ALX3 (Homo sapiens, UniProt O95076 139-225, L168V)
Chain of ALX3 (Homo sapiens, UniProt O95076 139-225, L168V) (O95076 139-225 L168V): as the sequence (O95076 139-225 N203Q) above, with L30V, Q65N counted along it

[19] = target: ALX3 (Homo sapiens, UniProt O95076 139-225, N203S)
Chain of ALX3 (Homo sapiens, UniProt O95076 139-225, N203S) (O95076 139-225 N203S): as the sequence (O95076 139-225 N203Q) above, with Q65S counted along it

[20] = target: MSX2 (Homo sapiens, UniProt P35548 130-214, R199I)
Chain of MSX2 (Homo sapiens, UniProt P35548 130-214, R199I) (P35548 130-214 R199I): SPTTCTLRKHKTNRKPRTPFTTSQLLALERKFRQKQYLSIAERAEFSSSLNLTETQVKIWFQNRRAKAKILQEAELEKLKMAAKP

[21] = target: MSX2 (Homo sapiens, UniProt P35548 130-214)
Chain of MSX2 (Homo sapiens, UniProt P35548 130-214) (P35548 130-214): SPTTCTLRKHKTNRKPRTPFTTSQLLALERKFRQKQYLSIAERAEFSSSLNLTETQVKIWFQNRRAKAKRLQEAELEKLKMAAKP

[22] = target: MSX2 (Homo sapiens, UniProt P35548 130-214, F161Y)
Chain of MSX2 (Homo sapiens, UniProt P35548 130-214, F161Y) (P35548 130-214 F161Y): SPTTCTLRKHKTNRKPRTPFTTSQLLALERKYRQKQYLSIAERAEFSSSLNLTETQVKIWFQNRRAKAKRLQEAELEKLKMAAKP

Chain of HOXA2 (Homo sapiens, UniProt O43364 129-215, R185K) (O43364 129-215 R185K): as the sequence (O43364 129-215 Y150S) above, with S22Y, R57K counted along it
Chain of HOXA4 (Homo sapiens, UniProt Q00056 201-287, R217L) (Q00056 201-287 R217L): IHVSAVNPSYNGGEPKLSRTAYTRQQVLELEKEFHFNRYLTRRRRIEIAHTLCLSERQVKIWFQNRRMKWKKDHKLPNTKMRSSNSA
Chain of HOXA4 (Homo sapiens, UniProt Q00056 201-287) (Q00056 201-287): as the sequence (Q00056 201-287 R217L) above, with L17R counted along it
Chain of HOXA4 (Homo sapiens, UniProt Q00056 201-287, W262R) (Q00056 201-287 W262R): as the sequence (Q00056 201-287 R217L) above, with L17R, W62R counted along it
Chain of HOXA4 (Homo sapiens, UniProt Q00056 201-287, W262F) (Q00056 201-287 W262F): as the sequence (Q00056 201-287 R217L) above, with L17R, W62F counted along it
Chain of HOXA2 (Homo sapiens, UniProt O43364 129-215, R185T) (O43364 129-215 R185T): as the sequence (O43364 129-215 Y150S) above, with S22Y, R57T counted along it

CATTAATC
binding signal [1]: 10.5 upbm affinity estimate (log intensity, higher = more binding, comparable within an allelic series) | binding signal [2]: 11.9 upbm affinity estimate (log intensity, higher = more binding, comparable within an allelic series) | binding signal [3]: 13.2 upbm affinity estimate (log intensity, higher = more binding, comparable within an allelic series) | binding signal [4]: 13.6 upbm affinity estimate (log intensity, higher = more binding, comparable within an allelic series) | binding signal [5]: 11.3 upbm affinity estimate (log intensity, higher = more binding, comparable within an allelic series)

TAATGAGA
binding signal [1]: 10.5 upbm affinity estimate (log intensity, higher = more binding, comparable within an allelic series) | binding signal [6]: 12.9 upbm affinity estimate (log intensity, higher = more binding, comparable within an allelic series) | binding signal [2]: 11.8 upbm affinity estimate (log intensity, higher = more binding, comparable within an allelic series) | binding signal [3]: 13.3 upbm affinity estimate (log intensity, higher = more binding, comparable within an allelic series) | binding signal [4]: 13.6 upbm affinity estimate (log intensity, higher = more binding, comparable within an allelic series) | binding signal [7]: 13.2 upbm affinity estimate (log intensity, higher = more binding, comparable within an allelic series) | binding signal [8]: 12.7 upbm affinity estimate (log intensity, higher = more binding, comparable within an allelic series) | binding signal [9]: 10.8 upbm affinity estimate (log intensity, higher = more binding, comparable within an allelic series) | binding signal [5]: 11.5 upbm affinity estimate (log intensity, higher = more binding, comparable within an allelic series) | binding signal [10]: 12.5 upbm affinity estimate (log intensity, higher = more binding, comparable within an allelic series) | binding signal [11]: 12.8 upbm affinity estimate (log intensity, higher = more binding, comparable within an allelic series)

CATCCCCC
binding signal [1]: 9.63 upbm affinity estimate (log intensity, higher = more binding, comparable within an allelic series) | binding signal [2]: 9.8 upbm affinity estimate (log intensity, higher = more binding, comparable within an allelic series) | binding signal [4]: 9.66 upbm affinity estimate (log intensity, higher = more binding, comparable within an allelic series) | binding signal [12]: 6.77 upbm affinity estimate (log intensity, higher = more binding, comparable within an allelic series) | binding signal [13]: 6.66 upbm affinity estimate (log intensity, higher = more binding, comparable within an allelic series) | binding signal [14]: 6.11 upbm affinity estimate (log intensity, higher = more binding, comparable within an allelic series) | binding signal [5]: 9.58 upbm affinity estimate (log intensity, higher = more binding, comparable within an allelic series)

CCCCCCGA
binding signal [1]: 9.72 upbm affinity estimate (log intensity, higher = more binding, comparable within an allelic series) | binding signal [2]: 9.69 upbm affinity estimate (log intensity, higher = more binding, comparable within an allelic series) | binding signal [15]: 7.7 upbm affinity estimate (log intensity, higher = more binding, comparable within an allelic series) | binding signal [4]: 9.77 upbm affinity estimate (log intensity, higher = more binding, comparable within an allelic series) | binding signal [16]: 7.94 upbm affinity estimate (log intensity, higher = more binding, comparable within an allelic series) | binding signal [17]: 7.67 upbm affinity estimate (log intensity, higher = more binding, comparable within an allelic series) | binding signal [18]: 7.65 upbm affinity estimate (log intensity, higher = more binding, comparable within an allelic series) | binding signal [5]: 9.57 upbm affinity estimate (log intensity, higher = more binding, comparable within an allelic series) | binding signal [19]: 7.71 upbm affinity estimate (log intensity, higher = more binding, comparable within an allelic series)

AACATTAG
binding signal [1]: 10.2 upbm affinity estimate (log intensity, higher = more binding, comparable within an allelic series) | binding signal [2]: 10.8 upbm affinity estimate (log intensity, higher = more binding, comparable within an allelic series) | binding signal [4]: 12.4 upbm affinity estimate (log intensity, higher = more binding, comparable within an allelic series) | binding signal [5]: 10.7 upbm affinity estimate (log intensity, higher = more binding, comparable within an allelic series)

AGGGCTCC
binding signal [1]: 9.75 upbm affinity estimate (log intensity, higher = more binding, comparable within an allelic series) | binding signal [6]: 7.29 upbm affinity estimate (log intensity, higher = more binding, comparable within an allelic series) | binding signal [2]: 9.79 upbm affinity estimate (log intensity, higher = more binding, comparable within an allelic series) | binding signal [3]: 10.4 upbm affinity estimate (log intensity, higher = more binding, comparable within an allelic series) | binding signal [4]: 9.81 upbm affinity estimate (log intensity, higher = more binding, comparable within an allelic series) | binding signal [9]: 10.3 upbm affinity estimate (log intensity, higher = more binding, comparable within an allelic series) | binding signal [5]: 9.81 upbm affinity estimate (log intensity, higher = more binding, comparable within an allelic series) | binding signal [10]: 7.22 upbm affinity estimate (log intensity, higher = more binding, comparable within an allelic series)

AACTAATA
binding signal [1]: 10.5 upbm affinity estimate (log intensity, higher = more binding, comparable within an allelic series) | binding signal [2]: 11.2 upbm affinity estimate (log intensity, higher = more binding, comparable within an allelic series) | binding signal [15]: 8.57 upbm affinity estimate (log intensity, higher = more binding, comparable within an allelic series) | binding signal [4]: 12.5 upbm affinity estimate (log intensity, higher = more binding, comparable within an allelic series) | binding signal [5]: 11 upbm affinity estimate (log intensity, higher = more binding, comparable within an allelic series) | binding signal [19]: 8.65 upbm affinity estimate (log intensity, higher = more binding, comparable within an allelic series)

GGCCCGGA
binding signal [1]: 9.72 upbm affinity estimate (log intensity, higher = more binding, comparable within an allelic series) | binding signal [2]: 9.68 upbm affinity estimate (log intensity, higher = more binding, comparable within an allelic series) | binding signal [20]: 9.48 upbm affinity estimate (log intensity, higher = more binding, comparable within an allelic series) | binding signal [15]: 7.72 upbm affinity estimate (log intensity, higher = more binding, comparable within an allelic series) | binding signal [4]: 9.79 upbm affinity estimate (log intensity, higher = more binding, comparable within an allelic series) | binding signal [21]: 9.31 upbm affinity estimate (log intensity, higher = more binding, comparable within an allelic series) | binding signal [16]: 7.7 upbm affinity estimate (log intensity, higher = more binding, comparable within an allelic series) | binding signal [17]: 7.72 upbm affinity estimate (log intensity, higher = more binding, comparable within an allelic series) | binding signal [18]: 7.71 upbm affinity estimate (log intensity, higher = more binding, comparable within an allelic series) | binding signal [22]: 9.46 upbm affinity estimate (log intensity, higher = more binding, comparable within an allelic series) | binding signal [5]: 9.78 upbm affinity estimate (log intensity, higher = more binding, comparable within an allelic series) | binding signal [19]: 7.75 upbm affinity estimate (log intensity, higher = more binding, comparable within an allelic series)

GACTCACC
binding signal [1]: 9.89 upbm affinity estimate (log intensity, higher = more binding, comparable within an allelic series) | binding signal [2]: 9.87 upbm affinity estimate (log intensity, higher = more binding, comparable within an allelic series) | binding signal [4]: 9.79 upbm affinity estimate (log intensity, higher = more binding, comparable within an allelic series) | binding signal [7]: 6.98 upbm affinity estimate (log intensity, higher = more binding, comparable within an allelic series) | binding signal [8]: 7.2 upbm affinity estimate (log intensity, higher = more binding, comparable within an allelic series) | binding signal [5]: 9.8 upbm affinity estimate (log intensity, higher = more binding, comparable within an allelic series) | binding signal [11]: 7.1 upbm affinity estimate (log intensity, higher = more binding, comparable within an allelic series)

— article PMC11006913
